According to PubChem BioAssay (NCI):
Compounds without any hit were thinned out: in the full panel of roughly 83,000, 20% have a hit.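 Single-dose data. Exposure time 48 hours. Values below 10 considered active.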 A number with no mark means an inactive call. The source made the active and inactive calls.

Test system: SNB-75 CNS
Assay: NCI-60 one-dose screen, 48 h (100 = growth as untreated, 0 = no growth, -100 = all killed)
Conditions: 10 µM unless noted

| Structure (SMILES) | growth |
| --- | --- |
| CN1CCN(Cc2ccc(NC(=O)c3cncc(C#Cc4cnc5ccc(N6CCN(C)CC6)nn45)c3)cc2C(F)(F)F)CC1 | -68.9% (active) |
| O=C(O)c1cn(C2CC2)c2cc(N3CCN(C(=O)CN4C(=O)CSC4=O)CC3)c(F)cc2c1=O | 45.3% |
| NC/C(=C/F)COc1ccc2nc(NCc3cccnc3)oc2c1 | 63.1% |
| C=C(C)[C@@H]1CC[C@]2(C(=O)NCCCCCN(CCC#N)CCC#N)CC[C@]3(C)[C@H](CC[C@@H]4[C@@]5(C)CCC(=O)C(C)(C)[C@@H]5CC[C@]43C)[C@@H]12 | 62.1% |
| CCCCNNC(=O)c1ccc(-c2cccc(F)c2F)cc1 | 80.7% |
| C#Cc1ccc(C(=O)NCc2ccc(/C=C/C(=O)c3nccn3C)cc2)cc1 | 67.3% |
| COc1ccc(/C(N)=N/C(N)=N/c2nc3ccccc3s2)cc1 | 23.5% |
| O=C(CN1CCN(c2cc(=O)[nH]c3ccc(F)cc23)CC1)Nc1ccc(Cl)cc1 | 13% |
| Cc1ccc(-n2cc(/C=C/C(=O)c3ccc(O)cc3)c(-c3ccc(S(C)(=O)=O)cc3)n2)cc1 | 87.5% |
| O=S(=O)(NCCCNc1nccc(-c2[nH]c(-c3ccccc3)nc2-c2ccc(Cl)c(O)c2)n1)c1cccc(F)c1 | 104% |
| Cc1cc(-c2ccc(Cl)cc2)n(Cc2nnc(SCC(=O)Nc3ccc(S(N)(=O)=O)cc3)n2C2CCCCC2)n1 | 118% |
| Oc1cccc2ccc(-c3nnc(SCc4ccc(O)c5ncccc45)n3-c3ccccc3)nc12 | 9.14% (active) |
| Cc1ccc(-c2nn(-c3ccccc3)cc2/C=C/C(=O)c2ccc(NC(=O)CCCCCCC(=O)NO)cc2)cc1 | 102% |
| CC(C)(C)c1ccc(C(=O)Nc2sc3c(c2C(N)=O)CCC(O)C3)cc1 (stereo not drawn) | 98.1% |
| O=C(Nc1ccc2c(ccn2Cc2ccccn2)c1)c1ccnnc1 | 56% |
| CC(C)(C)c1ccc(C(=O)Nc2sc3c(c2C(N)=O)CC/C(=N\O)C3)cc1 | 44.2% |
| NC(N)=Nc1ccc(Oc2cccc(Nc3ccc(Cl)cc3)c2)cn1 | 22.9% |
| CCc1cccc(NC(=O)CNc2cc(S(=O)(=O)N(C)C)cc(C)c2C)c1 | 47% |
| COc1ccc(N2C(=O)c3cc(Cl)ccc3NC2SCc2ccccc2)cc1 (stereo not drawn) | 94.9% |

| Structure (SMILES) | growth |
| --- | --- |
| O=C(CN1CCN(c2cc(=O)n(-c3ccccc3)c3ccccc23)CC1)Nc1nc(-c2ccc(Cl)cc2)cs1 | 67.5% |
| COc1ccc(C2c3sc4c(C)cccc4c3Oc3nc(CC(=O)Nc4ccccc4)[nH]c(=O)c32)cc1 (stereo not drawn) | 39.4% |
| O=C(/C=C/c1ccc(F)cc1)c1ccc(O)cc1 | 95.3% |
| Cn1ccnc1C(=O)/C=C/c1ccc(NC(=O)c2c(F)c(F)c(F)c(F)c2F)cc1 | 103% |
| Nc1cc(-c2c[nH]c3ccc(Br)cc23)nc2cc(-c3c[nH]c4ccc(Br)cc34)nn12 | 41.9% |
| C#CCC#CCN1CCC[C@H]1C(=O)NCC(=O)OC | 105% |
| COc1cc(/C=C/C(=O)c2ccc(NC(=O)CSc3nnc(-c4ccc(-c5nc6ccc(Cl)cc6[nH]5)cc4)o3)cc2)cc(OC)c1OC | 88.4% |
| Oc1cccc2ccc(-c3nnc(SCc4ccc(O)c5ncccc45)o3)nc12 | 34.3% |
| NS(=O)(=O)c1ccc(Nc2nc(SCc3ccccc3)nc3ccccc23)cc1 | 70.5% |
| O=C1[C@@H]2Cc3c([nH]c4ccccc34)[C@H](c3c(Cl)cccc3Cl)N2C(=O)CN1C1CCN(CC2CCCCC2)CC1 | 103% |
| NS(=O)(=O)c1ccc(Nc2nc(N/N=C/c3c[nH]c4ccccc34)nc(Nc3ccccc3)n2)cc1 | 70.8% |
| N#Cc1c(-c2cccs2)cc(-c2cnccn2)nc1SCC(=O)Nc1ccc(Br)cc1 | 50.6% |
| COc1ccc(Cn2cc3c(c2-c2cc(OC)c(OC)c(OC)c2)CCc2c(CN4CCOCC4)noc2-3)cc1 | 18% |
| C=CCn1c(SCC(=O)Nc2ccc(C(=O)/C=C/c3ccc(C)cc3)cc2)nnc1-c1c[nH]c2ccccc12 | 97.4% |
| COc1ccccc1C(=O)Nc1cccc2c1C(=O)C(=O)C=C2 | 70% |
| COc1cc(-c2nn(C(C)(C)C)cc2-c2ccnc(NCCCNS(=O)(=O)c3ccc(Cl)cc3)n2)ccc1Cl | 41.7% |
| CCc1cccc2c3c(sc12)C(c1ccc(Cl)cc1)C(C#N)=C(/N=C/c1ccc(Cl)cc1)O3 (stereo not drawn) | -13.9% (active) |
| C=C(C=O)[C@@H]1CC[C@]2(COC(C)=O)CC[C@]3(C)C(CC[C@@H]4[C@@]5(C)CC[C@H](OC(C)=O)C(C)(C)[C@@H]5CC[C@]43C)[C@@H]12 (stereo partly drawn) | 32.1% |
| COc1ccccc1N1CCN(C2=CC(=O)C(C)=C(C)C2=O)CC1 | 102% |
